SMILES strings stand for the structures. For some of these results: Potency and affinity values are given separately.

Holding throughout (parameters): scale not given: direction of the effect not stated beside the values
In assay [1] the target is Protein translocase subunit SecA (Escherichia coli (strain K12)) (UniProt P10408). The experiment in a line: Assay to Identify E. coli SecA ATPase Inhibitors. The format is functional. To be noted: 30 µM.
For assay [2], the target named is T1, Ubiquitin-activating enzyme e1, putative (Leishmania donovani (strain BPK282A1)) (UniProt E9BSI1).
T1 sequence (whole entry): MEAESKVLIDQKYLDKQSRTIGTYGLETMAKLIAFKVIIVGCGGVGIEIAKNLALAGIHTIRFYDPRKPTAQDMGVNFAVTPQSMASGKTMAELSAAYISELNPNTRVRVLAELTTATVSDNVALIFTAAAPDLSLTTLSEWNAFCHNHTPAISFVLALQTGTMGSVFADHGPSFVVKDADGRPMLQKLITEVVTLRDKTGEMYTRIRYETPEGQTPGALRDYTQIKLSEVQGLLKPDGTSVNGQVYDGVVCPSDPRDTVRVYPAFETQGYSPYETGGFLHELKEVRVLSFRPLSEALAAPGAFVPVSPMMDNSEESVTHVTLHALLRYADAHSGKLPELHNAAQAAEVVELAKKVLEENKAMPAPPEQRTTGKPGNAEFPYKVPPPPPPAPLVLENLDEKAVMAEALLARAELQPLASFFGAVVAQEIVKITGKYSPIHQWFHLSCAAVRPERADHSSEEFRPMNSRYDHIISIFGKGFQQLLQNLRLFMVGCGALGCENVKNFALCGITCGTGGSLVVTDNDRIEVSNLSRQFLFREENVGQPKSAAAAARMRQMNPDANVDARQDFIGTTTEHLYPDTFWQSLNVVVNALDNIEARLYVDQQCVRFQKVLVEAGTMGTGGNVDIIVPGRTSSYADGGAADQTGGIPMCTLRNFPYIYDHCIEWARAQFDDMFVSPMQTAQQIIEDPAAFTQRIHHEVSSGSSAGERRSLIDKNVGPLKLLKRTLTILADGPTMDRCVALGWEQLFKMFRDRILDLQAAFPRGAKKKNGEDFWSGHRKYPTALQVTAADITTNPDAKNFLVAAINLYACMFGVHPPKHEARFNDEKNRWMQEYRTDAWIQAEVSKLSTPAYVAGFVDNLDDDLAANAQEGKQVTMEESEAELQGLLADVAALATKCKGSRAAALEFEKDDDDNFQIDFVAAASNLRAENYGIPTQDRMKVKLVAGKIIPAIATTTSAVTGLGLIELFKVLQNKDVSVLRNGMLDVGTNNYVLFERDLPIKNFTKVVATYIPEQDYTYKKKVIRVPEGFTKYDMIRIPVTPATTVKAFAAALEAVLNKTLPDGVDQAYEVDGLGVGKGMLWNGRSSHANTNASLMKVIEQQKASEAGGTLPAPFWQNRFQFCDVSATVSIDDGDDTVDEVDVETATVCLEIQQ
Put plainly: Leishmania donovani Ubiquitin Activating Enzyme (LdE1). To be noted: 30 µM. In kind it is functional.

Assay [3] has as its target AMP-activated protein kinase, AMPK (Homo sapiens) (UniProt P54646+O43741+P54619+Q9UGJ0+Q9Y478+Q13131+Q9UGI9). The experiment in a line: AMP-dependent Kinase enzyme assay. An in vitro enzyme assay that detects ADP turnover that is directly proportional to AMPK activity. This uses naive AMPK that is activated during the assay with MK-8722. In kind it is functional. To be noted: 30 µM.

The target of assay [4] is Sialic acid-binding Ig-like lectin 9 (Homo sapiens) (UniProt Q9Y336). The experiment in a line: Hs-Siglec9 ALPHAscreen SOP 20170721. To be noted: 10 µM.
Sequence of Sialic acid-binding Ig-like lectin 9 (Homo sapiens) (Q9Y336 whole entry): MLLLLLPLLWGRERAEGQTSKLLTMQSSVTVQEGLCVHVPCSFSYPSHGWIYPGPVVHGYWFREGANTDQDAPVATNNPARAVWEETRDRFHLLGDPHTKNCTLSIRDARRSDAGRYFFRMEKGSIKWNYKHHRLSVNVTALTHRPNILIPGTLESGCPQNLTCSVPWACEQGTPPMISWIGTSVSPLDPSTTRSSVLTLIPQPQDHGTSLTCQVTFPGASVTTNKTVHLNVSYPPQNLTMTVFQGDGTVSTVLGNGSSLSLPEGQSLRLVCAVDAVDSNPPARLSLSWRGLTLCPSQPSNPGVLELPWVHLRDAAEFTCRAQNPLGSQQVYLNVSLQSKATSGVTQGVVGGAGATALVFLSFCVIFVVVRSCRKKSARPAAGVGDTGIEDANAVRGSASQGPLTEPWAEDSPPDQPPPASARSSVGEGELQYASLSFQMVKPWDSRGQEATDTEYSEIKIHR
The next assay relates to Trypanosoma cruzi. Put plainly: Trypanosoma cruzi phosphomannomutase and mannose-1-phosphate guanylyltransferase assay. In kind it is functional. To be noted: 10 µM.
For assay [5], the target named is T2, Arginase-2, mitochondrial (Homo sapiens) (UniProt P78540).
T2 sequence (whole entry): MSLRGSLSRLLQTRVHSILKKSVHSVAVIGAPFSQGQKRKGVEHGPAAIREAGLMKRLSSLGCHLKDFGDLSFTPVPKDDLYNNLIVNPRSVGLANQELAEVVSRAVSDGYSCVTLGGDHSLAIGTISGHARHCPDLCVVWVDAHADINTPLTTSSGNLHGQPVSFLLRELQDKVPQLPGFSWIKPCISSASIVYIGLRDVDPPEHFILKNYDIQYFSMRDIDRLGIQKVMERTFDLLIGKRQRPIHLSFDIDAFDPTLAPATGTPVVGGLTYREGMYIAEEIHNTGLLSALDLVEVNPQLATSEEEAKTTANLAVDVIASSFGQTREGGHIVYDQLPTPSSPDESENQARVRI
The experiment in a line: in vitro enzyme assay to detect the production of urea directly proportional to the activity of Arginase II. Note: in the data most compounds retested in dose-response had high values. In kind it is functional. To be noted: 33.3 µM.

The target of assay [6] is T3, Proteasome subunit beta (Trypanosoma cruzi) (UniProt O96673).
T3 sequence (whole entry): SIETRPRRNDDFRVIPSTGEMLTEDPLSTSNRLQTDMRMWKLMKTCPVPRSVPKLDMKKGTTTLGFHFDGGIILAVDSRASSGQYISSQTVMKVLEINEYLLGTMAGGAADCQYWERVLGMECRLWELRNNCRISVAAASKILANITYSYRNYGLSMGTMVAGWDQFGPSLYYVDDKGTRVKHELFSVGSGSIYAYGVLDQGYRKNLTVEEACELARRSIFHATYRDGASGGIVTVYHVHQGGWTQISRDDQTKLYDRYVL
The experiment in a line: Trypanosoma cruzi proteasome chymotrypsin-like activity (TcProtChymo) assay. Note: in the data most compounds retested in dose-response had high values. The format is functional. To be noted: 9.37 µM.

The species entered for the next assay is Homo sapiens. The experiment in a line: To identify inhibition of the IFN signalling (Jak-Stat) pathway via expression of an eGFP reporter gene under the control of an IFN-stimulated response element (ISRE) containing MxA promoter. In kind it is functional. To be noted: 30 µM.
Assay [7] has as its target T4, Tyrosyl-tRNA synthetase, putative (Trypanosoma cruzi (strain CL Brener)) (UniProt Q4DSP6).
T4 sequence (whole entry): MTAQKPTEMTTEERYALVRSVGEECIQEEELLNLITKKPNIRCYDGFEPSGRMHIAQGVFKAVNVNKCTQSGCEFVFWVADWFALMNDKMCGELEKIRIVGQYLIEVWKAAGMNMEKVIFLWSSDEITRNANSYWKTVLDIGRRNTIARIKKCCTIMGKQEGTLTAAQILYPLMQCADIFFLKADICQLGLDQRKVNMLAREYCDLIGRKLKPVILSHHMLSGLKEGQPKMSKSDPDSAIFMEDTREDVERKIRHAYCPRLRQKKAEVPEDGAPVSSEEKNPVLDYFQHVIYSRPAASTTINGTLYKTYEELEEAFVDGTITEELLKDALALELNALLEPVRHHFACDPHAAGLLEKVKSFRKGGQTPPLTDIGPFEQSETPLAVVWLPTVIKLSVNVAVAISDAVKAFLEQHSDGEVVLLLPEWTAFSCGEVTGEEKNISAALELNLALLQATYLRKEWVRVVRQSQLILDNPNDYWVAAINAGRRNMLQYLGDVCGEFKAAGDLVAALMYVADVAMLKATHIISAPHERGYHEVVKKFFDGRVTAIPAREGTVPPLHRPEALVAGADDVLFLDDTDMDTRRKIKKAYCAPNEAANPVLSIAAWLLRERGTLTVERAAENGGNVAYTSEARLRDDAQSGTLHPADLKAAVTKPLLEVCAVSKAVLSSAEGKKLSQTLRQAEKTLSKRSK
The experiment in a line: Trypanosoma cruzi tyrosyl tRNA synthetase (TcYRS) _High Tyrosine SOP. Note: in the data most compounds retested in dose-response had high values. In kind it is functional. To be noted: 30 µM.

In assay [8] the target is T4, Tyrosyl-tRNA synthetase, putative (Trypanosoma cruzi (strain CL Brener)). Put plainly: Trypanosoma cruzi tyrosyl tRNA synthetase (TcYRS) SOP. In kind it is functional. To be noted: 30 µM.
Assay [9] deals with Chromo domain-containing protein 1 (Saccharomyces cerevisiae (strain ATCC 204508 / S288c) (Baker's yeast)) (UniProt P32657). The experiment in a line: ScCHD-1 Enzyme Inhibition Assay. Note: in the data most compounds retested in dose-response had high values. In kind it is functional. To be noted: 30 µM.
Sequence of Chromo domain-containing protein 1 (Saccharomyces cerevisiae (strain ATCC 204508 / S288c) (Baker's yeast)) (P32657 whole entry, the tested form may be a part): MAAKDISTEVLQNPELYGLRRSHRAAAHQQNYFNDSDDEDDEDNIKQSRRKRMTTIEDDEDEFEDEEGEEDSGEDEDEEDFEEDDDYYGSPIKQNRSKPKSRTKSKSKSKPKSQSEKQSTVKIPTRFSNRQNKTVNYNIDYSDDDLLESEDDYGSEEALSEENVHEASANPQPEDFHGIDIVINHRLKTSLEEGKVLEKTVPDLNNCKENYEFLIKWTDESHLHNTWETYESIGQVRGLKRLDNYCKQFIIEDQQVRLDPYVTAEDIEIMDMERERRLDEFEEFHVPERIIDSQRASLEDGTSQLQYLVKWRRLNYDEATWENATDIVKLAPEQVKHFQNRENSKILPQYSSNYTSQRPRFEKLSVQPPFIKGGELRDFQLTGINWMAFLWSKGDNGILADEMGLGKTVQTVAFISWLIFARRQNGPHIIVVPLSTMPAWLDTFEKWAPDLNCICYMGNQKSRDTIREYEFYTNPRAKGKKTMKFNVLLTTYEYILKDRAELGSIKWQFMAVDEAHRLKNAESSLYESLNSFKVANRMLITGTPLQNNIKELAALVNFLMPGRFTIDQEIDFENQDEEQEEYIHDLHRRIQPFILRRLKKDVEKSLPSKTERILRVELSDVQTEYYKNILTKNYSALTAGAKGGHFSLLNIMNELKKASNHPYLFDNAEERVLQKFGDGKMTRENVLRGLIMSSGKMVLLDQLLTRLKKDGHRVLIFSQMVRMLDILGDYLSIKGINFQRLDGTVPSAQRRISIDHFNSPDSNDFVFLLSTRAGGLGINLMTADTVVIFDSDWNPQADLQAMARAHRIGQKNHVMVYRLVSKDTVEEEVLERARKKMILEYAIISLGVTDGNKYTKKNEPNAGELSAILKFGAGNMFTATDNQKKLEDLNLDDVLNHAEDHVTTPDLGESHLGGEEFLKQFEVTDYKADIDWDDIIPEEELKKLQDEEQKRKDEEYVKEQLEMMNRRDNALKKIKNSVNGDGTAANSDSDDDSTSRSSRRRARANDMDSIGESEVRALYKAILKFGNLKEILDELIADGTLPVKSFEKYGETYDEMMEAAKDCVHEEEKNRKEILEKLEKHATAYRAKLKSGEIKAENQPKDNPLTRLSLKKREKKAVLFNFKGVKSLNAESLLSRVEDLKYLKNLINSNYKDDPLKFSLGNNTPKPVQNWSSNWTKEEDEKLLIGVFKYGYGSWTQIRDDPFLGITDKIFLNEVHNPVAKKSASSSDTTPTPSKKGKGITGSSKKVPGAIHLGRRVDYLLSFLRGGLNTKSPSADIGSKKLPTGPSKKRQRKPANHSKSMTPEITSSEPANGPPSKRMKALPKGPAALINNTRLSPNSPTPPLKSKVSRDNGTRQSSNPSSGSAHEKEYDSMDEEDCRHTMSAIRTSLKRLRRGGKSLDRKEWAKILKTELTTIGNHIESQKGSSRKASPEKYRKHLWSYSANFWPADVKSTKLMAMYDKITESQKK

Sequence of Protein translocase subunit SecA (Escherichia coli (strain K12)) (P10408 whole entry): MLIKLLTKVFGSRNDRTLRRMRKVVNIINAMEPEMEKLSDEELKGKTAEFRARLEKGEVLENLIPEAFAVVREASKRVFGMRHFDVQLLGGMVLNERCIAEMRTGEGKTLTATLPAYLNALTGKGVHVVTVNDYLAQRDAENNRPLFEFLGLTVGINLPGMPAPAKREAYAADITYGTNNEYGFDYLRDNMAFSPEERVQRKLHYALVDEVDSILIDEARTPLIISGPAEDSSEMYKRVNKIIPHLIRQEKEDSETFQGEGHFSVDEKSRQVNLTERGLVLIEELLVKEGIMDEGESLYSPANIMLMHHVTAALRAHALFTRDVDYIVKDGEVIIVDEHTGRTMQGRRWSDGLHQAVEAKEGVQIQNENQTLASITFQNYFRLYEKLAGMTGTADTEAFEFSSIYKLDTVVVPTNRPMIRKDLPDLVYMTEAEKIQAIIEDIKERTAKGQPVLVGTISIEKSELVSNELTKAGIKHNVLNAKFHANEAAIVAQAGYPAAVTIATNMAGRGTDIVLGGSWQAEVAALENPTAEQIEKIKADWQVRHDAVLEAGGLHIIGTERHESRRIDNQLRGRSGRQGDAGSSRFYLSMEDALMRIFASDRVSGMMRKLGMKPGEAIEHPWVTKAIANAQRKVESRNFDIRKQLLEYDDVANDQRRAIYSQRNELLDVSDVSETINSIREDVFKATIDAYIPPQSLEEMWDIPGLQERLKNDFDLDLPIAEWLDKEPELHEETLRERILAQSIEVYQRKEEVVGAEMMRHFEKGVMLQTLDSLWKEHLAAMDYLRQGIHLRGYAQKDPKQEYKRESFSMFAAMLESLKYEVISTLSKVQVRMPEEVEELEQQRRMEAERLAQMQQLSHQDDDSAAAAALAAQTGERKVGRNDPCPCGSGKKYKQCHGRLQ

Consider `CN(Cc1cccc(Cl)c1)S(=O)(=O)N1CCOCC1`, for which the Percent Effect in [1] was -3.38%; in assay [2], 10.5%; in assay [3] it was 6.62%; in [4], -2.67%; in the assay on Trypanosoma cruzi it was 4.58%; in assay [5], -5.92%. For the same molecule, the Percent Effect was 23.9% in assay [6]; -6.09% in the assay filed under Homo sapiens; 1.06% in assay [7]; 15.6% in [8]; -2.59% in [9].

On to `CCn1ccnc1CN1CCN(Cc2ccc(C#N)cc2)CC1`, for which the Percent Effect is -5.95% in assay [1]; 21.1% in assay [2]; -10.9% in [3]; -5.15% in assay [4]; 9.96% in the assay on Trypanosoma cruzi; -4.6% in assay [5]. Besides, the Percent Effect in [6] is 15.9%; in the assay filed under Homo sapiens, 19.8%; in assay [7] it was 3.43%; in [8] it was 19.5%; in assay [9], -11.6%.

In the case of `Cc1ncsc1C(=O)N(C)Cc1cccc(Cl)c1`, the Percent Effect was 0.989% in assay [1]; 18.4% in assay [2]; -2.9% in assay [3]; -2.59% in assay [4]; 2.44% in the assay on Trypanosoma cruzi; -2.3% in assay [5]. Also, the Percent Effect in assay [6] was 20.6%; in the assay filed under Homo sapiens, 7.48%; in assay [7] it was 5.39%; in assay [8], 19.5%; in [9], -10.9%.

For `Cc1ccc(-c2nc(CN3CCOC(c4ccccc4)C3)cs2)o1` (stereo unspecified), the Percent Effect was 0.984% in [1]; -24.3% in [2]; -0.197% in assay [3]; 6.73% in assay [4]; 2.7% with Trypanosoma cruzi; 3.81% in assay [5]. For the same molecule, the Percent Effect in assay [6] was 12.6%; in the assay listed under Homo sapiens it was -17.4%; in [7] it was 3.7%; in assay [8], 0%; in assay [9] it was 17.1%.

`CCO[C@@H]1CO[C@@]2(CCCN(Cc3scnc3C)C2)C1`: the Percent Effect in assay [1] is -2.88%; in [2] it was 0%; in [3], -3.01%; in [4], 9.05%; with Trypanosoma cruzi it was 7.14%; in assay [5], -5.19%. The Percent Effect is 9.85% in [6]; 3.99% in the assay filed under Homo sapiens; -4.17% in assay [7]; 3.7% in [8]; -0.793% in [9].

As for `NC(=O)c1ccc(CN2CCCC(O)C2)cc1` (stereo unspecified), the Percent Effect was -2.93% in [1]; 13.5% in [2]; -3.22% in [3]; -5.21% in assay [4]; 4.69% in the assay with Trypanosoma cruzi; 37.5% in [5]. Besides, the Percent Effect in assay [6] is 17.2%; in the assay filed under Homo sapiens, 0.641%; in assay [7] it was 5.94%; in assay [8], 15.8%; in assay [9], -0.618%.

As to `COc1ccc2nnc(CCCC(=O)NCCC3=CCCCC3)n2n1`, the Percent Effect in [1] is -0.326%; in assay [2], 12%; in assay [3] it was -1.46%; in assay [4], -0.0396%; in the assay with Trypanosoma cruzi, 4.71%; in [5] it was -7.57%. Further, the Percent Effect in [6] was 12.2%; in the assay listed under Homo sapiens it was 23.4%; in assay [7], 7.41%; in [8], 17.9%; in [9], -9.92%.

For `c1ccc(-c2nnn3c2COC(CNCC2CCOCC2)C3)cc1` (stereo unspecified), the Percent Effect in assay [1] is -4.05%; in assay [2], 8%; in assay [3] it was 10.9%; in [4] it was 4.62%; in the assay with Trypanosoma cruzi, -0.984%; in assay [5], -1.63%. In addition, the Percent Effect was 0.0881% in assay [6]; 12.3% in the assay listed under Homo sapiens; 7.45% in assay [7]; 19.2% in assay [8]; -2.25% in assay [9].

For the molecule `Cc1nn(C)c(N2CCOCC2)c1CNC(C)c1ccco1` (stereo unspecified), the Percent Effect in [1] is -4.24%; in assay [2], 20.8%; in [3], 131%; in assay [4], 26.4%; with Trypanosoma cruzi, 6.32%; in assay [5] it was 2.21%. In addition, the Percent Effect in assay [6] was 13.9%; in the assay filed under Homo sapiens, -7.48%; in assay [7] it was 3.16%; in assay [8], 20.5%; in [9], -8.31%.

Regarding `Cc1nccc(-c2cccc(NCC(=O)N3CCNC3=O)c2)n1`, the Percent Effect in assay [1] is -3.58%; in [2] it was 21.1%; in assay [3] it was -11.7%; in assay [4], 0.813%; with Trypanosoma cruzi, 6.82%; in [5] it was -1.44%. Further, the Percent Effect in assay [6] was 11.2%; in the assay listed under Homo sapiens, 16.4%; in assay [7], 10.3%; in assay [8] it was 28.4%; in assay [9] it was -9.15%.

Take `Cc1noc(C)c1CNC(=O)N1CCC(CO)CC1`: the Percent Effect is -1.26% in [1]; 13.7% in assay [2]; -4.05% in assay [3]; 6.04% in assay [4]; 2.18% in the assay on Trypanosoma cruzi; -1.2% in [5]. Also, the Percent Effect is 7.62% in assay [6]; 23.9% in the assay listed under Homo sapiens; 7.29% in [7]; 16.1% in assay [8]; -0.505% in [9].

Values taken from ChEMBL document CHEMBL3988442, “University of Dundee, Small-Polar-MMV Screening Library” (2021).
